Screening results as filed in PubChem BioAssay.
PTHR1 agonist: qHTS for PTHR1 Agonists: Primary Screen; Parathyroid hormone/parathyroid hormone-related peptide receptor (Homo sapiens), Q03431; HEK293 GP2 PTHR1 cells, GloSensor cAMP luminescence, 1 h; Potency, µM (titrated, usually from 115 µM), inactives show at the top dose activation, hits mostly activators; hit rate 0.075% among 410,000; AID 743266, 2014; further: potency means the concentration at half of the fitted maximal effect; nearly all actives have a fitted effect of over 55% in size
Target sequence (Q03431 whole entry, looked up): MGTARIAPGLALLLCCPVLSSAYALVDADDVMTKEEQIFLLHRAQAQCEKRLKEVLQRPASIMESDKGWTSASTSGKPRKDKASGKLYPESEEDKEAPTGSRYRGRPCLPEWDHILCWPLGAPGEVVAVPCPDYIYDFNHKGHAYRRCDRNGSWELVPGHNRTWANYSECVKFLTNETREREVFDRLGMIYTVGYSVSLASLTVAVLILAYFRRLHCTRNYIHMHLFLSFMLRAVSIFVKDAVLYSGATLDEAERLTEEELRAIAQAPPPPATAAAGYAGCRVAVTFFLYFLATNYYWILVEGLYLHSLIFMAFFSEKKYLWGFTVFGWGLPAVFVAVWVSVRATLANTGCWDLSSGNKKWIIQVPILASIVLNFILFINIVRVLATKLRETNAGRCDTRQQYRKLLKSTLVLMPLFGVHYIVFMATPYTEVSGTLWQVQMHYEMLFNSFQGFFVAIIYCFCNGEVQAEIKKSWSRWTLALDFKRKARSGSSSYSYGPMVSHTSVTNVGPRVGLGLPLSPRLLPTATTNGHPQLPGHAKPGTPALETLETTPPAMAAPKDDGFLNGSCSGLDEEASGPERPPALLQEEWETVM
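HEK-293-derived GP2 cells expressing PTHR1 and a GloSensor cAMP reporter, 3,000/well, plated overnight, given luciferin plus IBMX (each 0.5 mM as added) for 1 h at 37 °C, then compound for 1 h at 37 °C. Luminescence was read after 15 min at room temperature.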
KCNH2 3.1 inh: qHTS for Inhibitors of KCHN2 3.1: Mutant qHTS; AID 720553, 2013; activity change, % (tested at about 1.8 µM); hit rate 0.95% among 340,000; U2OS KCNH2 3.1, thallium flux FluxOr; active compounds read low; Potassium voltage-gated channel subfamily H member 2, brain isoform KCNH2 3.1 (human);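 active means maximum activity change below -70%; inconclusive means maximum activity change from -70% to -50%; inactive means maximum activity change above -50%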;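 further: thallium influx rate constant from kinetic fluorescence after stimulation buffer; on the % scale 0 is the no-effect control and ±100 the full control effect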
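We transduce U2OS cells with the mutant 3.1 virus, culture them overnight, load FluxOr with Red40 quencher for 45 min, then add stimulation buffer and read kinetically for 2 min to derive a normalized rate constant.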
RXFP1 antag: qHTS Assay for Antagonists of the Relaxin Receptor RXFP1; activity change, negative = inhibition, % at 57.5 µM; HEK293-RXFP1, relaxin-stimulated cAMP HTRF, 30 min; active compounds read low; Relaxin receptor 1 (Homo sapiens), Q9HBX9; hit rate 0.59% among 350,000;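 active means activity change of -60% or lower, but not beyond a set lower limit; inconclusive means change between -60% and -40%, or beyond the set limit; inactive means change above -40%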; further: on the % scale 0 is the no-effect control and ±100 the full control effect
RXFP1 ag: qHTS Assay for Agonists of the Relaxin Receptor RXFP1; Relaxin receptor 1 (Homo sapiens), Q9HBX9; HEK293T-RXFP1 cAMP TR-FRET, 30 min; response scale: percent of porcine relaxin response, buffer zero; Potency, µM (titrated, usually from 57.5 µM), inactives show at the top dose activation, most hits filed as activators; hit rate 0.3% among 370,000; AID 2676, 2010; further: potency means the concentration at half of the fitted maximal effect; on the % scale 0 is the no-effect control and ±100 the full control effect; nearly all actives have a fitted effect of over 60% in size
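HEK293T cells stably expressing RXFP1 were pretreated with the PDE4 inhibitor Ro 20174, exposed to compounds for 30 min at 37C, lysed, and cAMP was read by TR-FRET. Data normalized to buffer (basal) and 29 nM porcine relaxin (100%).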
KCNH2 WT inh: qHTS for Inhibitors of KCHN2 3.1: Wildtype qHTS. activity change, % at 1.84 µM. Voltage-gated inwardly rectifying potassium channel KCNH2 (Homo sapiens), Q12809. U2OS, BacMam KCNH2, thallium flux FluxOr; active compounds read low. hit rate 0.37% among 340,000;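 active means maximum activity change below -70%; inconclusive means maximum activity change between -70% and -50%; inactive means maximum activity change above -50%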; further: on the % scale 0 is the no-effect control and ±100 the full control effect
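U2OS cells were transduced with wild-type KCNH2 virus (2.03 x 10^8 / mL) for 4 h at room temperature, then cultured overnight at 37 C. Thallium flux was read with FluxOr dye. Rate constants were normalized to DMSO controls.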
Glioma ERSR ind: qHTS for Inducers of the Endoplasmic Reticulum Stress Response (ERSR) in Human Glioma: qHTS | Potency, µM, for inactives: top-dose activation, hits mostly activators | U87-MG GRP78 promoter luciferase reporter, 16 h | hit rate 0.02% among 420,000; further: potency means the concentration at half of the fitted maximal effect; series mostly up to about 76 µM; % of control where 0% means no effect; nearly all actives have a fitted effect of over 35% in size
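Stably transfected U87-MG glioma cells carrying a GRP78-based luciferase sensor; 16 h compound incubation. Luminescence end-point read 10 min after Bright-Glo addition at room temperature.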
The depositor's hits bear a star; i = inactive; u = inconclusive; x = no result given; [ ] = remark or other dose. Most compounds without a hit are left out; they make up all but 1.4% or so of the library. Unless noted, the call rests on the fitted dose curve; in most records, active means well fitted curve in the direction sought with a large enough effect; inconclusive means small, poorly fitted or top-dose-only effect, or another doubt; inactive means no such curve, though single readings can be large; an effect the other way counts as inactive or inconclusive.

SMILES	PTHR1 agonist	KCNH2 3.1 inh	RXFP1 antag	RXFP1 ag	KCNH2 WT inh	Glioma ERSR ind
COc1ccc(-c2cc(C(=O)NCc3ccco3)c3ccccc3n2)cc1OC	i	-9	12	x	0	0%
N/C(=N\OC(=O)c1cccs1)C1(c2ccc(Cl)cc2Cl)CC1	i	-6	-115*	1%	4	0%
COCCCNC(=S)N1CCCN(c2nc3cc(C)c(C)cc3cc2C#N)CC1	-27%	-7	-8	-4%	0	-2%
Cc1ccc(C(=O)N2CCN(c3ccc(NC(=S)NC(=O)Cc4ccccc4)cc3)CC2)cc1	i	-48	14	-1%	5	-3%
CCCCOc1ccc(C(=O)N/C(=C/C=C/c2ccccc2)C(=O)NCCCO)cc1	i	-7	-28	2%	-1	0%
OC(CNCCc1ccc(C(F)(F)F)cc1)COC(c1ccccc1)c1ccccc1 (stereo unspecified)	-3%	-74*	-33	4%	x	-17%
CC(C)C(C)/C=C/C(C)C1CCC2C3=CCC4CC(=O)CC[C@@]4(C)C3CC[C@]21C (stereo partly specified)	x	x	x	x	x	-3%
Nc1ccccc1-c1n[nH]c(=S)s1	-58%	2	-14	28µM*	1	5%
Cc1ccccc1Cc1c(C)nc2nc(SCC(=O)N(C)c3ccccc3)nn2c1C	-18%	x	-19	3%	x	-1%
O=C1/C(=C/c2cccs2)SC(=S)N1N1CCOCC1	-8%	-6	-96*	0%	8	1%
COC(=O)C1CCN(C(=O)CC(NC(=O)C(F)(F)F)c2cccs2)CC1 (stereo unspecified)	i	1	9	-1%	-15	-1%
O=C(NCCCCc1ccccc1)c1nn(-c2ccccc2F)nc1CO	-1%	x	-66*	-5%	x	-4%
O=C(c1cc2ccccc2oc1=O)N1CCN(c2ccc(N3CCOCC3)nn2)CC1	i	-88*	x	0%	-10	-1%
CSc1ccc(CCNC(=O)CCCn2c(=O)c3cccn3c3ccccc32)cc1	-33%	x	-75*	4%	x	-4%
O=C1c2cccc3c(N4CCCCC4)ccc(c23)C(=O)N1c1cccc(O)c1	-35%	-14	-25	8%	-11	2%
CCCn1c(N2CCN(C(=O)Nc3ccccc3)CC2)nc2ccccc21	-21%	-105*	-2	2%	10	-4%
COc1ccc(CN(N=O)C2CC(=O)N(c3ccc(OC)cc3)C2=O)cc1 (stereo unspecified)	-1%	5	20	3%	-2	2%
c1ccc2c3c([nH]c2c1)C(C1CCCCC1)N(Cc1ncc[nH]1)CC3 (stereo unspecified)	i	x	-1	-1%	42	-4%
CCOc1ccc(/C=N/NC(=O)c2csc(C)c2C)c(OCC)c1	-16%	-81*	-18	0%	-8	-2%
CCCCCCCC(=O)N/N=C/c1ccc(Br)cc1	i	-82*	-13	-3%	9	7%
CCCn1c(SCC(=O)Nc2ccc(NC(C)=O)cc2)nc2c1c(=O)n(C)c(=O)n2C	i	8	19	u	7	-6%
Cc1ccc(S(=O)(=O)NCc2ccccc2)cc1C(=O)N(C)Cc1ccc(F)cc1	-33%	-13	-4	2%	1	-1%
COc1ccc(NC(=O)c2sc3ncnc(N4CCN(c5ccccn5)CC4)c3c2C)cc1Cl	-21%	-114*	0	0%	-118*	-2%
O=C(Cn1c(NCCO)nc2ccccc21)c1ccc([N+](=O)[O-])cc1	i	-13	3	-1%	29	6%
CCN1C(=NCCc2ccc([N+](=O)[O-])cc2)N[C@@H](c2ccccc2)[C@H](C(=O)OC)[C@H]1C	-20%	-93*	x	1%	-19	-1%
SMILES	PTHR1 agonist	KCNH2 3.1 inh	RXFP1 antag	RXFP1 ag	KCNH2 WT inh	Glioma ERSR ind
O=C(/C=C/Nc1ccccc1)c1ccccc1	-19%[57.5 µM]	-2	3	2%	-2	-8%
COc1ccc(C)cc1N(CC(=O)NC1CCCC1)C(=O)Cn1nnc(-c2ccc(C)o2)n1	i	-101*	4	1%	1	-1%
Cn1c(N)c(N=O)c(=O)n(C)c1=O	i	-10	-9	0%	1	-3%
Cc1ccc(NC(=O)CSc2nc(O)cc(=O)n2-c2ccc(C)cc2)cc1	-22%	9	-35	2%	10	-1%
CCC(C)Sc1cc(-c2nc3ccc(C)cn3c2NCc2ccccc2)ccc1OC (stereo unspecified)	-9%	-102*	x	x	u	-5%
CN1CCN(S(=O)(=O)c2ccc(NC(=O)Nc3cccc(Cl)c3)cc2)CC1	-32%[57.5 µM]	-6	8	-2%	12	1%
CC(=O)Nc1c(C(=O)Nc2ccc3c(c2)OCO3)oc2ccccc12	-5%	6	5	-1%	-72*	2%
Cc1ccccc1NC(=O)C(=O)N/N=C/c1cccc(Br)c1	-29%	15	-12	2%	-7	-2%
Cc1ccc(S(=O)(=O)N(C)c2ccc3ccccc3c2)cc1	-20%	-148*	-6	-1%	-4	3%
N#Cc1c(-c2ccccc2)nc(SCC(=O)Nc2nnc(C(F)(F)F)s2)[nH]c1=O	-3%	7	22	18µM*	12	-5%
O=C(NNc1cc(Br)c(O)c(Br)c1)c1ccccc1	-89%	-6	-96*	0%	6	1%
O=C(c1ccccc1F)N(Cc1cc2cc3c(cc2nc1N1CCOCC1)CCC3)CC1CCCO1 (stereo unspecified)	x	x	x	x	x	-2%
CCOC(=O)c1ccc2[nH]c3c(c2c1)CCCCC3=O	i	-167*	-16	3%	27	5%
Fc1ccc2c(c1)Sc1ccc(Cl)cc1CC2N1CCN(CCC2OCCO2)CC1 (stereo unspecified)	-2%	-95*	-62*	x	-3	-7%
Cc1ccc(C(=O)NCCc2cc3ccc(C)c(C)c3[nH]c2=O)cc1[N+](=O)[O-]	i	3	-7	0%	0	1%
O=C(NCC1CC1)NC(=O)c1c(F)cccc1Cl	i	-1	5	-1%	-14	-5%
